PubChem BioAssay AID1159580 (chemical genetic matrix, 2015)
“And” between values parts separate entries of the source, which are not always exact repeats. Equal values may be shown once. The campaign covered roughly 5,500 compounds. About 2,000 (36%) were called active. Another 18% or so got no clear call; they are omitted. Cut-off read from the data, not from the text of the source: active = normalized growth mostly below about 0.91 (no sharp cut-off); inconclusive = no clear call, values can overlap the other calls; inactive = mostly above about 0.92. The list shows a part of the results.

Experiment: chemical genetic growth profiling, strain panel (AID 1159580);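 note: tested at 20 µM; growth read once vehicle control cultures reached saturation at 30 °C; 1 = growth at the plate median or of vehicle wells; lower values mean less growth of the strain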
Settings: S. cerevisiae deletion strains, growth OD

Measured: normalized growth

O=c1c(O)c(-c2ccccc2)oc2cc(O)ccc12
0.208 (active) and 1.01 (inactive): locus YJL095W, strain BCK1, stronger effect = lower value
inactive: locus YBR021W, strain FUR4, stronger effect = lower value 1.05 | locus YCR088W, strain abp1, stronger effect = lower value 0.937 | locus YDL005C, strain med2, stronger effect = lower value 0.941 | locus YDL185W, strain tfp1, stronger effect = lower value 0.928 | locus YDR159W, strain sac3, stronger effect = lower value 0.886 | locus YDR195W, strain ref2 1.07 | locus YEL061C, strain CIN8 (second series), stronger effect = lower value 0.915 | locus YER110C, stronger effect = lower value 0.92 | locus YGL078C, strain dbp3, stronger effect = lower value 0.948 | locus YGL227W, strain vid30, stronger effect = lower value 0.931 | locus YHR079C, strain IRE1, stronger effect = lower value 1.07 | locus YIL125W, strain kgd1, stronger effect = lower value 0.951 | locus YJR066W, strain TOR1, stronger effect = lower value 0.982
active: locus YAL021C, strain ccr4, stronger effect = lower value 0.572 | locus YAL026C, strain drs2, stronger effect = lower value 0.486 | locus YAL030W, strain snc1, stronger effect = lower value 0.66 | locus YBL061C, strain skt5, stronger effect = lower value 0.685 | locus YBR009C, strain hhf1, stronger effect = lower value 0.597 | locus YBR023C, strain chs3, stronger effect = lower value 0.518 | locus YBR171W, strain sec66, stronger effect = lower value 0.825 | locus YBR229C, strain ROT2, stronger effect = lower value 0.873 | locus YBR231C, strain swc5, stronger effect = lower value 0.572 | locus YBR279W, strain paf1, stronger effect = lower value 0.641 | locus YCL011C, strain gbp2, stronger effect = lower value 0.583 | locus YCL016C, strain dcc1, stronger effect = lower value 0.711 | locus YCL029C, strain bik1, stronger effect = lower value 0.779 | locus YCL061C, strain MRC1, stronger effect = lower value 0.799 | locus YCL069W, strain vba3, stronger effect = lower value 0.864 | locus YDL035C, strain GPR1, stronger effect = lower value 0.432 | locus YDL040C, strain nat1, stronger effect = lower value 0.847 | locus YDL074C, strain BRE1, stronger effect = lower value 0.455 | locus YDL101C, strain DUN1, stronger effect = lower value 0.697 | locus YDL192W, strain arf1, stronger effect = lower value 0.664 | locus YDR001C, strain nth1, stronger effect = lower value 0.887 | locus YDR069C, strain doa4, stronger effect = lower value 0.413 | locus YDR101C, strain arx1, stronger effect = lower value 0.903 | locus YDR137W, strain rgp1, stronger effect = lower value 0.38 | locus YDR150W, strain NUM1, stronger effect = lower value 0.707 | locus YDR162C, strain NBP2, stronger effect = lower value 0.121 | locus YDR297W, strain sur2, stronger effect = lower value 0.77 | locus YDR318W, strain mcm21, stronger effect = lower value 0.708 | locus YDR334W, strain swr1, stronger effect = lower value 0.704 | locus YDR335W, strain msn5, stronger effect = lower value 0.757 | locus YDR388W, stronger effect = lower value 0.759 | locus YDR392W, strain spt3, stronger effect = lower value 0.369 | locus YDR502C, strain sam2, stronger effect = lower value 0.751 | locus YEL003W, strain gim4, stronger effect = lower value 0.754 | locus YEL037C, strain rad23, stronger effect = lower value 0.794 | locus YEL061C, strain CIN8, stronger effect = lower value 0.705 | locus YER015W, strain faa2, stronger effect = lower value 0.454 | locus YER016W, strain bim1, stronger effect = lower value 0.766 | locus YER111C, strain swi4, stronger effect = lower value 0.873 | locus YER155C, strain BEM2 (second series), stronger effect = lower value 0.81 | locus YER155C, strain BEM2, stronger effect = lower value 0.627 | locus YER167W, strain BCK2, stronger effect = lower value 0.676 | locus YFR010W, strain ubp6, stronger effect = lower value 0.62 | locus YGL086W, strain mad1, stronger effect = lower value 0.699 | locus YGL167C, strain pmr1, stronger effect = lower value 0.882 | locus YGL173C, strain kem1, stronger effect = lower value 0.382 | locus YGL240W, strain doc1, stronger effect = lower value 0.675 | locus YGL248W, strain PDE1, stronger effect = lower value 0.506 | locus YGL253W, strain hxk2, stronger effect = lower value 0.508 | locus YGR078C, strain PAC10, stronger effect = lower value 0.586 | locus YGR135W, strain pre9, stronger effect = lower value 0.675 | locus YGR252W, strain gcn5, stronger effect = lower value 0.701 | locus YHR013C, strain ard1, stronger effect = lower value 0.439 | locus YHR027C, strain rpn1, stronger effect = lower value 0.339 | locus YHR079C, strain IRE1 (second series), stronger effect = lower value 0.913 | locus YHR094C, strain hxt1, stronger effect = lower value 0.903 | locus YHR129C, strain ARP1, stronger effect = lower value 0.564 | locus YHR142W, strain chs7, stronger effect = lower value 0.474 | locus YHR200W, strain rpn10, stronger effect = lower value 0.825 | locus YIL066C, strain RNR3, stronger effect = lower value 0.663 | locus YIL073C, strain SPO22, stronger effect = lower value 0.326 | locus YIR030C, strain dcg1, stronger effect = lower value 0.858 | locus YJL092W, strain hpr5, stronger effect = lower value 0.79 | locus YJL095W, strain BCK1 (second series), stronger effect = lower value 0.337 | locus YJL115W, strain asf1, stronger effect = lower value 0.9 | locus YJL129C, strain trk1, stronger effect = lower value 0.809 | locus YJL134W, strain LCB3, stronger effect = lower value 0.844 | locus YJL154C, strain vps35, stronger effect = lower value 0.885 | locus YJL164C, strain tpk1, stronger effect = lower value 0.432 | locus YJL166W, strain qcr8, stronger effect = lower value 0.471 | locus YJL168C, strain set2, stronger effect = lower value 0.902 | locus YJL187C, strain SWE1 (second series), stronger effect = lower value 0.5 | locus YJL187C, strain SWE1, stronger effect = lower value 0.653 | locus YJR043C, strain POL32, stronger effect = lower value 0.387 | locus YJR075W, strain HOC1, stronger effect = lower value 0.571
0.434 (active) and 1.07 (inactive): locus YHR030C, strain SLT2, stronger effect = lower value
